# About 83,000 compounds went through this panel and 20% of them were active in at least one assay; those are over-represented in the sample as a whole.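 48-hour exposure, single concentration, 96-well plates; percent growth endpoint where 0 means no net growth. Active: below 10.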 A number with no mark means an inactive call. The source made the active and inactive calls.
# Columns and labels:
# Assay in all cases: NCI-60 one-dose screen, 48 h (100 = growth as untreated, 0 = no growth, -100 = all killed)
# Conditions in all cases: 10 µM unless noted
# SK-MEL-2 melanoma = test system: SK-MEL-2 melanoma
# EKVX NSCLC = test system: EKVX NSCLC
# SN12C renal = test system: SN12C renal
# UO-31 renal = test system: UO-31 renal
# TK-10 renal = test system: TK-10 renal
# ACHN renal = test system: ACHN renal
# CAKI-1 renal = test system: CAKI-1 renal
# A498 renal = test system: A498 renal
# CCRF-CEM leukemia = test system: CCRF-CEM leukemia
# MOLT-4 leukemia = test system: MOLT-4 leukemia
SMILES,growth (SK-MEL-2 melanoma),growth (EKVX NSCLC),growth (SN12C renal),growth (UO-31 renal),growth (TK-10 renal),growth (ACHN renal),growth (CAKI-1 renal),growth (A498 renal),growth (CCRF-CEM leukemia),growth (MOLT-4 leukemia)
C=CCSc1nnc(-c2c(C)nc3sccn23)o1,104%,76.4%,96.8%,71.8%,124%,88.5%,77.9%,96.9%,90.3%,116%
COc1ccc2[nH]cc(-c3cc(N)n4nc(-c5c[nH]c6ccccc56)cc4n3)c2c1,-63.7% (active),10.9%,49.1%,-74.9% (active),-1.71% (active),8.14% (active),-59.5% (active),-0.442% (active),-20% (active),-7.46% (active)
NS(=O)(=O)c1ccc(Nc2nc(N/N=C/c3cc(Br)c(O)c(Br)c3)nc(Nc3ccccc3)n2)cc1,-5.4% (active),86.3%,46.3%,85.3%,113%,92.3%,94.4%,102%,10.5%,-8.36% (active)
Nc1cc(-c2c[nH]c3ccc(Br)cc23)nc2cc(-c3c[nH]c4ccccc34)nn12,-66.8% (active),-67.5% (active),-66.3% (active),-54% (active),-57.3% (active),-35.5% (active),-48.6% (active),-77.3% (active),-13.8% (active),3.76% (active)
CN1C(=O)C2(C(C#N)=C(c3ccc(Cl)cc3)Nc3c2c(-c2ccccc2)nn3-c2ccccc2)c2ccccc21 (stereo not given),89.8%,80.7%,86.3%,71.7%,103%,89.5%,71%,144%,75.6%,64.4%
COc1ccc(-c2cc(-c3cc(C(C)C)c(O)cc3C)nn2-c2ccc(S(N)(=O)=O)cc2)cc1,54.7%,61.1%,16%,39.1%,58%,55.8%,63.9%,87.7%,12.2%,14.7%
CN(C)c1nc(NCCNS(=O)(=O)c2ccc(C3=Nc4c(N)nc(N)nc4NC(c4ccc(C(F)(F)F)cc4)C3)cc2)nc(N2CCOCC2)n1 (stereo not given),21.8%,38.3%,48.1%,74.1%,68.9%,77.3%,37.1%,94.8%,21.8%,-5.12% (active)
ClC(Cn1ncc2c(Nc3cccc(Br)c3)nc(SCCN3CCOCC3)nc21)c1ccc(Br)cc1 (stereo not given),-11.9% (active),16.5%,26.2%,-65.7% (active),40.9%,7.98% (active),-28% (active),31.7%,-6.03% (active),-34.3% (active)
O=C1CCC(N2C(=O)c3cccc(NCCOCCOCCOCCC(=O)NCCCC(=O)NC(c4ccc5c(c4)OCO5)c4cc(Cl)c5cccnc5c4O)c3C2=O)C(=O)C1 (stereo not given),-5.74% (active),38.1%,26.9%,64.5%,95.2%,89.3%,69.8%,104%,-4.69% (active),8.18% (active)
COc1ccccc1NC(=O)c1ccc(NC(=O)CCl)s1,37.1%,59.7%,-52.8% (active),-20.5% (active),-6.19% (active),10.2%,-13.1% (active),73.1%,-18.9% (active),-19.5% (active)
O=C(CSc1nnc(-c2ccc(-c3nc4ccccc4[nH]3)cc2)o1)Nc1ccccc1,91.4%,93.9%,79.7%,104%,106%,23.1%,86%,130%,59%,27.4%
COc1ccc(/C=C/c2nc3ccccc3n3c(-c4cccc([N+](=O)[O-])c4)nnc23)cc1,-60.3% (active),-52% (active),-72.2% (active),-90.3% (active),-47.3% (active),-97.5% (active),-91.1% (active),75.7%,-14.9% (active),-36.5% (active)
CN(C)c1nc(NCCNS(=O)(=O)c2ccc(C(=O)/C=C/c3ccc(C(F)(F)F)cc3)cc2)nc(N2CCOCC2)n1,74.8%,37.1%,39.9%,-61.9% (active),70.4%,-33.2% (active),-32.7% (active),72.5%,-29% (active),-19.1% (active)
O=C(CSc1nc2sc3c(c2c(=O)n1-c1ccc(Cl)cc1)CCCC3)NNC(=O)c1ccc(Br)cc1,99.1%,60.9%,46%,62.3%,139%,91.2%,71.4%,127%,61.2%,73.2%
Cc1ccc(NC(=O)N/N=C/c2c[nH]c3ccccc23)c(C)c1,20.5%,34.7%,15.9%,26.6%,30.5%,22.8%,29.1%,55.7%,10%,6.25% (active)
O=C(c1cc2cc(OCCCN3CCC3)ccc2[nH]1)N1C[C@@H](CCl)c2c1cc(OCc1ccccc1)c1ccccc21,-93.4% (active),-46% (active),-40.1% (active),-84.6% (active),-3.9% (active),-96.8% (active),-84.6% (active),-25.3% (active),-18.2% (active),-15.4% (active)
Cc1ccc2c(c1)/C(=C/C(=O)c1cc3ccccc3oc1=O)C(=O)N2,72.6%,78.2%,67.8%,55.2%,80.7%,-63.2% (active),76.9%,128%,3.14% (active),32.8%
COc1cc2cc(C(=O)N3C[C@@H](CCl)c4c3cc(OC(=O)N(CCC(=O)N3CCN(C)CC3)[C@H]3CCSSC3)c3ccccc43)[nH]c2c(OC)c1OC,-85% (active),-67.7% (active),-10.3% (active),-26.9% (active),8.66% (active),-6.81% (active),13.7%,-19.6% (active),32%,-9.57% (active)
CCOC(=O)/C(F)=C/C1CC1C(c1ccccc1)c1ccccc1 (stereo not given),86.3%,86.5%,98.8%,70.2%,101%,98.9%,65.6%,87.9%,85.4%,76.8%
COc1ccc(-c2cc(C(=O)N=Nc3c(O)[nH]c4ccc(Cl)cc34)c3ccccc3n2)cc1OC,102%,90.1%,96.4%,81.8%,116%,105%,95.2%,167%,112%,118%
Cc1ccc2nc(SCc3ccccc3F)n(-c3ccccc3)c(=O)c2c1,102%,59.9%,90.6%,83.7%,90.2%,92.9%,83.3%,137%,73%,73.3%
Cc1ccc(N=Nc2c(N)nn3c(-c4cc5ccccc5oc4=O)ccnc23)cc1,61.5%,49.2%,48.2%,53.8%,57.9%,34.9%,57.1%,150%,70.2%,39%
O=CNc1ccc(-n2cnc3cc(-c4ccc(O)cc4)ccc32)cc1,115%,106%,71.7%,61%,108%,65.4%,87.3%,135%,76.4%,77.3%
CC[C@]12C=CCN3CC[C@]4(C(=C(C(=O)OC)C1)Nc1cc(OC)c([C@@H]5[C@H]6O[C@H]6[C@@]6(CC)CC(C(=O)OC)=C7Nc8cc(O)ccc8[C@@]78CCN5[C@@H]68)cc14)[C@@H]32,-67.3% (active),6.25% (active),-30.1% (active),-4.18% (active),25.6%,1.9% (active),11.7%,59%,-5.67% (active),-11.5% (active)
COc1cc(C2CC(c3ccc(S(=O)(=O)NCCNc4nc(N(C)C)nc(N5CCOCC5)n4)cc3)=Nc3c(N)nc(N)nc3N2)cc(OC)c1OC (stereo not given),108%,75.4%,86.5%,80.5%,107%,94.6%,88.4%,79%,99.3%,89.3%
O=C(N=Nc1c(O)[nH]c2ccc(Br)cc12)c1ccc2nc(-c3ccc(Cl)cc3)[nH]c2c1,2.45% (active),-14.1% (active),-50.8% (active),73.2%,54.3%,50.5%,68.1%,115%,7.74% (active),-0.379% (active)
